The record followed here is PubChem BioAssay.

The structures appear in SMILES notation. A number with no mark means an inactive call. Active and inactive are the calls of the source.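 Rule for the calls, unless noted: active = inhibition above the screen-wide mean plus 3 SD, about 51%; inactive = the rest.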

A short description of test [1]: yeast AGP1-GFP fluorescence change, single-dose – cell-based, flow cytometry, S. cerevisiae, cherry picks, confirmation (AID 2273;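 active = GFP response above 150% of the DMSO level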;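 note: median GFP channel fluorescence over the whole cell population gate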). As to conditions: S. cerevisiae AGP1-GFP strain, 3 h, at 10 µM. A general note: In flow cytometry, cells or beads pass a laser one at a time.
Test [2] has as its target Integrin beta-1 (Homo sapiens) + Integrin alpha-4 (Homo sapiens) (UniProt P13612+P05556). The experiment in a line: alpha4beta1 integrin LIBS antibody binding reduction – U937 cells, HUTS-21 mAb, flow cytometry, validation set, VLA-4 allosteric modulator project, pilot screen (AID 2674;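 active = inhibition above 50%, about 3 SD of the validation set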;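 note: antibody binding induced by the VLA-4 ligand LDV present at three times its Kd; 0% = LDV ligand with antibody and no compound and 100% = antibody without LDV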). As to conditions: HUTS-21 LIBS mAb binding, at 6.7 µM, stronger effect = higher value, binding induced by LDV ligand.

Test [3] can be described thus: calorie-restriction mimetic ROS inhibitors, yeast – validation compound set, pilot screen (AID 2706;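 active = superoxide response below 65% of plate, a cut near 3 SD across the whole screen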;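 note: yeast exposed to compound for one week at 30 degrees C before staining; 100% = mean of all compound wells on the same plate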). As to conditions: S. cerevisiae aging, superoxide DHE fluorescence; at 10 µM; stronger effect = lower value.
Test [4] concerns the target Beta-adrenergic receptor kinase 1 (Homo sapiens) (UniProt P25098). In words: GRK2 binders displacing RNA aptamer, biochemical, validation, human GRK2, bead flow cytometry (AID 488806;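 active = aptamer binding inhibition above 30%, about 3 SD of noise from non-fluorescent compounds; inactive = inhibition at or below 30%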). As to conditions: bead-bound GRK2, FAM-aptamer displacement, at 10 µM, stronger effect = higher value.
Test [5] has as its target Beta-2 adrenergic receptor (Homo sapiens) (UniProt P07550). In words: agonist-induced loss of surface beta2AR – cell-based, FAP fluorogen, flow cytometry, validation set, pilot screen (AID 504459;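 active = percent response above 42, roughly 3 SD of non-fluorescent test compounds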;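 note: agonist-driven loss of surface beta2AR via internalization measured by FAP dye flow cytometry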). As to conditions: Am2.2-beta2AR cells, at 10 µM, stronger effect = higher value.
The target of test [6] is AP-2 complex subunit beta (Homo sapiens) (UniProt P63010). In words: beta-arrestin/AP2 interaction blockers – biochemical, validation set, GST-AP2 beads, flow cytometry, pilot screen (AID 504541;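 active = inhibition above 54%, about 3 SD of non-fluorescent compounds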;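 note: AP2 carries R879A mutation and is captured from E. coli lysate; bead-bound FITC arrestin peptide fluorescence measuring arrestin peptide binding to AP2; 0% = DMSO wells and 100% = excess unlabeled arrestin peptide control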). As to conditions: FITC arrestin peptide, at 10 µM, stronger effect = higher value, AP2 beta2 appendage fragment, R879A mutant.
Sequence of AP-2 complex subunit beta (Homo sapiens) (P63010 whole entry, looked up, the tested form may be a part, one chain of several): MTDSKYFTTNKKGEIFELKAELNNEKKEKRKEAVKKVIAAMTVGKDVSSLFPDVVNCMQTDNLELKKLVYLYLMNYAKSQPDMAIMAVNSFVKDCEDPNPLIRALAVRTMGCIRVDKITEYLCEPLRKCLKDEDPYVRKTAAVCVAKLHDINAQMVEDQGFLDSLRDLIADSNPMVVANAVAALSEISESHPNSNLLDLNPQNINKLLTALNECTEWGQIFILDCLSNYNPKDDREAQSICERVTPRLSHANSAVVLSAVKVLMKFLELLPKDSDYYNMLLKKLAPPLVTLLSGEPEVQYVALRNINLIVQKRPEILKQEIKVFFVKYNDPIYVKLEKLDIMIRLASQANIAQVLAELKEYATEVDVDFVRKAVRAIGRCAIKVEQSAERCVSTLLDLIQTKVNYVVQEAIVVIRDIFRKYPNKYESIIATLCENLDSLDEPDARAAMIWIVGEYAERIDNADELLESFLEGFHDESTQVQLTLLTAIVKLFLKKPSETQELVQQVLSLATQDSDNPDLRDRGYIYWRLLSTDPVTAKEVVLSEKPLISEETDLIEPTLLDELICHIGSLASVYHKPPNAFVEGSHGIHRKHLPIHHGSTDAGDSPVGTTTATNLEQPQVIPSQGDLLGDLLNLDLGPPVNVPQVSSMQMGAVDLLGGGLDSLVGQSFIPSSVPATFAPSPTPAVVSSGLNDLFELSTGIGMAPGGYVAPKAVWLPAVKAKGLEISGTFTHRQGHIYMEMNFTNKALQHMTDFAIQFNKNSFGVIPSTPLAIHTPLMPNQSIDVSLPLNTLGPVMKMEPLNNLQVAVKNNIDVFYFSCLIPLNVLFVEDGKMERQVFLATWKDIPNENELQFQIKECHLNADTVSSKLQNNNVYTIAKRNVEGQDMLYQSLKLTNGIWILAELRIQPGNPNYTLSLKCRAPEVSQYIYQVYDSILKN
Test [7] in a line: cytosolic pH regulators acting via V-ATPase – S. cerevisiae, pHLuorin, HTS validation (AID 504600; in the data active = response above about 15%;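 note: plate controls were DMSO for no effect and reference compound for full effect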). As to conditions: V-ATPase proton transport, at 10 µM, stronger effect = higher value.
In test [8] the test system is anti-desmoglein-3 scFv antibody binding to human DSG3. In words: blockers of pathogenic pemphigus antibody–desmoglein-3 binding – biochemical, validation compound set, bead-based, flow cytometry, pilot screen (AID 588368;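 active = binding below the plate cutoff, the plate median minus 3 SD, with a reading above zero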;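 note: signal is the median channel fluorescence of bead-bound GFP antibody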). As to conditions: Protein G beads, DSG3-Fc, scFv-GFP binding, at 10 µM, stronger effect = lower value.
Test [9] in a line: Nile Red efflux blockade in pump-expressing yeast – validation compound set, multiplex, phenotypic, pilot screen (AID 588506;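 active = efflux inhibition above 0.42, the validation set average plus 4 SD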;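 note: Nile Red retained in cells so higher fluorescence means more efflux inhibition; 0 = negative control wells and 1 = enniatin B 25 µM full block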). As to conditions: S. cerevisiae pump-expressing triplex, Nile Red efflux flow cytometry; at 10 µM; stronger effect = higher value; the pumps come from Candida albicans.
Test [10] concerns the target ATP-binding cassette sub-family B member 6 (Homo sapiens) (UniProt Q9NP58). In words: blockers of ABCB6-driven porphyrin uptake – K562-ABCB6 cells, flow cytometry, validation set, pilot screen (AID 588550).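 Note: 0% = DMSO wells and 100% = benzethonium chloride 70 µM positive control.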 As to conditions: K562-ABCB6 porphyrin accumulation, 1 h, at 10 µM, stronger effect = higher value.
Test [11] in a line: AML differentiation inducers, ER-HoxA9 marrow cells – cell-based, GFP/MAC1 double positive, flow cytometry, validation set, primary screen (AID 588685;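 active = differentiation response of at least 50%, scaled between solvent and reference control, from cells with both markers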;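 note: compound exposure lasts four days before antibody staining and flow analysis; 0% = DMSO wells and 100% = 5 µM fulvestrant positive control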). As to conditions: stronger effect = higher value, normalized: vehicle 0, fulvestrant 100.

Sequence of ATP-binding cassette sub-family B member 6 (Homo sapiens) (Q9NP58 whole entry, looked up): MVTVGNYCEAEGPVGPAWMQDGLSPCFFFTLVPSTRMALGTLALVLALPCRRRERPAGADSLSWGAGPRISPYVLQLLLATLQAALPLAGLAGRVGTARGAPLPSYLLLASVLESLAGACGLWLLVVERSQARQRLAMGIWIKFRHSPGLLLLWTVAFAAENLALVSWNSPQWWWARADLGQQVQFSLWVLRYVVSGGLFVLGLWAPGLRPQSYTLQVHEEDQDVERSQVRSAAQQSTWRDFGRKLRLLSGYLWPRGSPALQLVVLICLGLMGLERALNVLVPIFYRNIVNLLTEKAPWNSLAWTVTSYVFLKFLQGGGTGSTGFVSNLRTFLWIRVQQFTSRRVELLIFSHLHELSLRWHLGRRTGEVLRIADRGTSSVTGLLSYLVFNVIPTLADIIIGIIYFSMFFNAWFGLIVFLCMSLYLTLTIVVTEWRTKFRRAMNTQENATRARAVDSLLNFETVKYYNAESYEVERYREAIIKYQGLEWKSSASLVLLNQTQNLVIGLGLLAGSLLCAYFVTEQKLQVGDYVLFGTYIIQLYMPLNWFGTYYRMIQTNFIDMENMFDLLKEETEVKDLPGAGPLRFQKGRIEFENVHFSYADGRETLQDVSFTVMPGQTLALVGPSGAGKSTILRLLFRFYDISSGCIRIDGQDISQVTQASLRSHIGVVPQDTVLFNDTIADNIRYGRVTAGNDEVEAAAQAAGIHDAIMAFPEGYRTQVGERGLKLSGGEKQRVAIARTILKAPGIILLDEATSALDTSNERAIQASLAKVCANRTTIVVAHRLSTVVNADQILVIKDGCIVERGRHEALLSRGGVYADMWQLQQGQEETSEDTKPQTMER
Sequence of Beta-adrenergic receptor kinase 1 (Homo sapiens) (P25098 whole entry, looked up): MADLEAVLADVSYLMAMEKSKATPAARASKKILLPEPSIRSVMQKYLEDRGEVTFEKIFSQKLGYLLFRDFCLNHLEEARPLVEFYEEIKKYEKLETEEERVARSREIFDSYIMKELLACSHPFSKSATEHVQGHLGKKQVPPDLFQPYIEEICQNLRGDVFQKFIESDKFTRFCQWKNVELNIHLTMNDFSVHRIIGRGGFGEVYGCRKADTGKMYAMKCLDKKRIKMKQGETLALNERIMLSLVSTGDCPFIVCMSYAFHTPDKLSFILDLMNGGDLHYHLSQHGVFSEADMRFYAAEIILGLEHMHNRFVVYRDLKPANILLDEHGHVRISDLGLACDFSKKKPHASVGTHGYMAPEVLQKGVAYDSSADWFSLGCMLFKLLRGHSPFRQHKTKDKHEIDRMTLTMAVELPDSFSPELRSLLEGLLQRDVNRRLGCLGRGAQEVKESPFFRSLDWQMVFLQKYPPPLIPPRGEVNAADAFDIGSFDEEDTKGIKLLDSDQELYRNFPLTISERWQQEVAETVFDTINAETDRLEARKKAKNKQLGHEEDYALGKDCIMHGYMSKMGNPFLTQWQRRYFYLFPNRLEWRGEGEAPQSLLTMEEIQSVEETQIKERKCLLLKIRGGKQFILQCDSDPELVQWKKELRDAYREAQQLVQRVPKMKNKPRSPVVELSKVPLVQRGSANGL
Sequence of Beta-2 adrenergic receptor (Homo sapiens) (P07550 whole entry, looked up): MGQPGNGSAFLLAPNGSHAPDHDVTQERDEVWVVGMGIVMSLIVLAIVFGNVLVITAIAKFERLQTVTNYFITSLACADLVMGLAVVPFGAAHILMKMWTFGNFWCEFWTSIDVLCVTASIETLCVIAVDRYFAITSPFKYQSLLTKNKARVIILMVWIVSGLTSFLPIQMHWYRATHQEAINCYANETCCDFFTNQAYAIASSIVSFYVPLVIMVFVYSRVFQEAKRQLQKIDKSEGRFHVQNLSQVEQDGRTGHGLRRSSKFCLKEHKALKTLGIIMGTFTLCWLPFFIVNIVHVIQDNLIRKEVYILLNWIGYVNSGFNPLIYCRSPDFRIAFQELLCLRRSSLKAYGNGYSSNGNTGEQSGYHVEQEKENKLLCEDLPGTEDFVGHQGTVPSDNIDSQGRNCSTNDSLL
Sequence of Integrin beta-1 (Homo sapiens) + Integrin alpha-4 (Homo sapiens) (P05556 whole entry, looked up): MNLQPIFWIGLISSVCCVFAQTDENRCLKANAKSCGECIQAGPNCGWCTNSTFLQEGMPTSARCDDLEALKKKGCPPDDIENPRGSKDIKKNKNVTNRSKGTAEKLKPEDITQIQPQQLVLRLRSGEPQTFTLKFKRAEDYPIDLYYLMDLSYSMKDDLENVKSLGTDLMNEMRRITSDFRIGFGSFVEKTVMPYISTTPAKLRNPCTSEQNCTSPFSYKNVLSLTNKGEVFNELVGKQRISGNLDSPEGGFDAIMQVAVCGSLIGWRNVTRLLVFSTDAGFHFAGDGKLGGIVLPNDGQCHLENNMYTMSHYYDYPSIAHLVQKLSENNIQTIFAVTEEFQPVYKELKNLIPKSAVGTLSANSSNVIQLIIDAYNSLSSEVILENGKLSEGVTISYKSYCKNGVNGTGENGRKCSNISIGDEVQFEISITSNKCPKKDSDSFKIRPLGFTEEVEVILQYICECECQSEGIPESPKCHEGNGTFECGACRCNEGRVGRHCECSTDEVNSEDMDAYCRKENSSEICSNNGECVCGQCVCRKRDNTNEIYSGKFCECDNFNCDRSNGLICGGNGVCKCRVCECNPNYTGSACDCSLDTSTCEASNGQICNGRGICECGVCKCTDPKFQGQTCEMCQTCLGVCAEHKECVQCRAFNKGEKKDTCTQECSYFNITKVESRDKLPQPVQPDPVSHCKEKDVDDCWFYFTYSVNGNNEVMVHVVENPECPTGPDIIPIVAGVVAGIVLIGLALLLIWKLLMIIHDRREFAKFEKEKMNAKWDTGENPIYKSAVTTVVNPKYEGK
Sequence of Integrin beta-1 (Homo sapiens) + Integrin alpha-4 (Homo sapiens) (P13612 whole entry, looked up): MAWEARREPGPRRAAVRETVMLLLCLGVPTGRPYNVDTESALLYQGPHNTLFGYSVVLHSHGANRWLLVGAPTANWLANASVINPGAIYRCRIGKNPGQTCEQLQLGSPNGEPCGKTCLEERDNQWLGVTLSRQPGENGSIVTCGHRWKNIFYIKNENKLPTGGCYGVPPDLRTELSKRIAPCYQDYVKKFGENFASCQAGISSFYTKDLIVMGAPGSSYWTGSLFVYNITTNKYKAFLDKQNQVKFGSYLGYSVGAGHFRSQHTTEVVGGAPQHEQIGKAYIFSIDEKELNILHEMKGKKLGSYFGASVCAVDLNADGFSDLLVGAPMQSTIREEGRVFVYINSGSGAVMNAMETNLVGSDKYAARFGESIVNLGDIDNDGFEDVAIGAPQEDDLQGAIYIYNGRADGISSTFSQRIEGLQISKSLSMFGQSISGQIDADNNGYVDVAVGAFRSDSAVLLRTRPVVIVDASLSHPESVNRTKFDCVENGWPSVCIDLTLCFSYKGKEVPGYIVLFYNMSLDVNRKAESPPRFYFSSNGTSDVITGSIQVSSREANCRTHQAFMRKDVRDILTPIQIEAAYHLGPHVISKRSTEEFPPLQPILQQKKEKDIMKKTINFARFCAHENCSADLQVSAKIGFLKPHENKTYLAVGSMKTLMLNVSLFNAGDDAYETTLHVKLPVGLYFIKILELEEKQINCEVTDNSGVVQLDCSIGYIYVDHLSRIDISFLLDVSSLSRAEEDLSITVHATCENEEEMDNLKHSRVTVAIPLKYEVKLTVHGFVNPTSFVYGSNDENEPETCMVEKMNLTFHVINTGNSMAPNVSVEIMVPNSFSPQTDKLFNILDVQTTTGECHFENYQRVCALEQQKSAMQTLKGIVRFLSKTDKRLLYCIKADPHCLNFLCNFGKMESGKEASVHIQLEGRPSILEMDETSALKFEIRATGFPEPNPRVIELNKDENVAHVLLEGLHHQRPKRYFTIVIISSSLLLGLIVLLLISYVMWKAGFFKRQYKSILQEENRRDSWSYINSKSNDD

Turning to `CN/C(=C/[N+](=O)[O-])NCCSCc1ccc(CN(C)C)o1`, in test [1], the GFP response, % of DMSO is 99.3%. Moreover, the inhibition (in general, the change of the read-out against control, counted positive when it falls) in test [2] is -0.33%; in test [6], -0.41%; in test [10] it was 14%. Further, in test [3], the superoxide response (% of plate) was 89.5%. Further, in test [4], the aptamer binding inhibition was -20%. Moreover, the response in test [5] is 2.38%; in [7], -2.01%. For the same molecule, the binding (% of control) in [8] is 104%. For the same molecule, the efflux inhibition (fraction of control) in test [9] is -0.42. Also, the differentiation response in [11] was -3.28%.

With `C[C@H]1C[C@@H]2[C@H]([C@@H](O)C[C@@]3(C)[C@H]2CC[C@]3(O)C(=O)CO)[C@@]2(C)C=CC(=O)C=C12`, the GFP response, % of DMSO in [1] was 96%. Besides, the values for the inhibition in test [2], in test [6] and in [10] were 10.3%, 2.63% and 13%, respectively. Besides, in test [3], the superoxide response (% of plate) is 88.9%. Also, the aptamer binding inhibition in [4] is 7%. In addition, the response in test [5] is 1.51%; in [7], 0.24%. Also, the binding (% of control) in test [8] was 99.2%. In [9], the efflux inhibition (fraction of control) was -0.38. The differentiation response in test [11] is 0%.

As to `CC(=O)CSc1ncnc2c1cnn2-c1ccccc1`, the GFP response, % of DMSO in test [1] is 92.6%. Also, the inhibition in test [2] was 10.3%; in test [6], 14.5%; in [10], 7%. In addition, in test [3], the superoxide response (% of plate) was 85.6%. The aptamer binding inhibition in test [4] was 1%. Also, the response was 6.9% in test [5] and -1.56% in [7]. Also, the binding (% of control) in [8] was 105%. The efflux inhibition (fraction of control) in test [9] is 0.09. For the same molecule, the differentiation response in [11] was 6.55%.

As for `CC(=O)[C@H]1CC[C@H]2[C@@H]3CCC4=CC(=O)CC[C@]4(C)[C@H]3[C@H](O)C[C@]12C`, in test [1], the GFP response, % of DMSO is 100%. Besides, the inhibition in test [2] was -20.7%; in test [6], 16.3%; in test [10], 2%. In addition, the superoxide response (% of plate) in test [3] was 109%. Further, the aptamer binding inhibition in test [4] is 3%. The response in test [5] is 0.15%; in test [7] it was -2.3%. In [8], the binding (% of control) is 97.4%. In test [9], the efflux inhibition (fraction of control) is 0.12. For the same molecule, the differentiation response in test [11] is 4.09%.

With `COc1ccc(-c2[nH]ncc2CN(CCO)Cc2cccs2)c(F)c1`, in test [1], the GFP response, % of DMSO is 97.2%. Besides, the inhibition was 5.61% in test [2], 53.1% in test [6] and -5% in test [10]. Besides, the superoxide response (% of plate) in test [3] is 92.5%. In test [4], the aptamer binding inhibition is 5%. Moreover, the response is -21% in test [5] and -4.99% in test [7]. Moreover, in test [8], the binding (% of control) is 99.8%. In test [9], the efflux inhibition (fraction of control) is 0.08. Also, the differentiation response in test [11] was -0.18%.

Regarding `O=C(NCCN1CCN(c2ccccc2)CC1)c1cccc(Br)c1`, the GFP response, % of DMSO in test [1] is 100%. In addition, the values for the inhibition in test [2], in test [6] and in [10] were 17.1%, 13.8% and 6%, respectively. In addition, the superoxide response (% of plate) in test [3] was 104%. Also, the aptamer binding inhibition in test [4] is 0%. The figures for the response in test [5] and in test [7] were -3.55% and -7.18%, respectively. Further, in test [8], the binding (% of control) is 103%. Also, the efflux inhibition (fraction of control) in test [9] is 0.05. Besides, the differentiation response in test [11] was 11.5%.

For the molecule `O=C(NC1CCCCC1)N1CCc2[nH]c3ccccc3c2C1`, the GFP response, % of DMSO in [1] is 96%. Also, the inhibition in test [2] was 24.9%; in test [6], 12.6%; in test [10], 6%. Besides, the superoxide response (% of plate) in test [3] was 90.3%. Also, the aptamer binding inhibition in [4] is 3%. In addition, the response in test [5] was 10.8%; in [7], 13.8%. Also, the binding (% of control) in test [8] was 219%. The efflux inhibition (fraction of control) in test [9] was 0.27. Moreover, the differentiation response in test [11] is 10.6%.

Consider `C[C@]12C[C@H](O)[C@H]3[C@@H](CCC4=CC(=O)CC[C@@]43C)[C@@H]1CC[C@@H]2C(=O)CO`, for which, in test [1], the GFP response, % of DMSO is 96.4%. Also, the inhibition is 31.7% in test [2], -0.36% in [6] and 12% in test [10]. Also, the superoxide response (% of plate) in [3] was 103%. In test [4], the aptamer binding inhibition is 4%. The values for the response in test [5] and in test [7] were 4.9% and 6.31%, respectively. Moreover, the binding (% of control) in test [8] is 104%. Moreover, the efflux inhibition (fraction of control) in test [9] was -0.56. For the same molecule, the differentiation response in [11] was 4.91%.

`Cc1ccc(OCCCCn2ccnc2C)c(C)c1`: the GFP response, % of DMSO in [1] was 101%. Moreover, the inhibition was 30.4% in test [2], -1.94% in test [6] and 10% in test [10]. The superoxide response (% of plate) in [3] is 98.5%. Further, in test [4], the aptamer binding inhibition is 3%. Moreover, the response in test [5] was -16%; in [7], 3.03%. In test [8], the binding (% of control) was 106%. Also, in [9], the efflux inhibition (fraction of control) is -0.13. Moreover, in test [11], the differentiation response is 5.85%.

For the molecule `O=c1cc(-c2ccccc2)oc2cc(OCc3ccccc3)cc(O)c12`, in [1], the GFP response, % of DMSO was 98.9%. Moreover, the inhibition in [2] is -16.8%; in test [6] it was 30.1%; in test [10] it was 0%. Moreover, in test [3], the superoxide response (% of plate) is 88.6%. Moreover, in test [4], the aptamer binding inhibition was 0%. Further, the response was -12.6% in [5] and -0.61% in test [7]. Besides, the binding (% of control) in [8] is 100%. For the same molecule, in test [9], the efflux inhibition (fraction of control) was 0.59 (active). Besides, the differentiation response in [11] was 5.73%.

Consider `CC(=O)Nc1ccc(S(=O)(=O)c2ccc(N)cc2)cc1`, for which the GFP response, % of DMSO in test [1] is 105%. Further, the inhibition in [2] was 17.1%; in test [6], -5.82%; in test [10], 8%. In addition, the superoxide response (% of plate) in test [3] is 110%. In test [4], the aptamer binding inhibition was 0%. Further, the response was -3.74% in [5] and -1.44% in [7]. For the same molecule, the binding (% of control) in test [8] is 101%. In [9], the efflux inhibition (fraction of control) is 0.05. Further, the differentiation response in test [11] was 9.01%.

In the case of `COc1ccc(C2=CC(=O)C=CC2=O)cc1`, in test [1], the GFP response, % of DMSO is 100%. In addition, the inhibition was 4.84% in test [2], 64.5% (active) in test [6] and -2% in [10]. Also, the superoxide response (% of plate) in test [3] is 80.4%. Moreover, in test [4], the aptamer binding inhibition is 1%. Further, the response was 64.2% (active) in test [5] and 62.2% (active) in test [7]. Moreover, the binding (% of control) in test [8] is 88.8%. Also, the efflux inhibition (fraction of control) in [9] was -0.04. The differentiation response in test [11] is -0.06%.

Turning to `Cn1c(=O)c(C(=O)NCCO)c(O)c2ccccc21`, the GFP response, % of DMSO in [1] is 98.3%. Moreover, the inhibition in [2] was 15.9%; in test [6], 6.89%; in test [10], 1%. Moreover, the superoxide response (% of plate) in test [3] is 104%. In addition, the aptamer binding inhibition in test [4] was 6%. For the same molecule, the figures for the response in test [5] and in test [7] were -29.6% and 2.23%, respectively. Moreover, in test [8], the binding (% of control) is 103%. Besides, the efflux inhibition (fraction of control) in test [9] was 0. In addition, in [11], the differentiation response was -5.97%.
